Source: PubChem
VDR inhibitor = Inhibitors of the vitamin D receptor (VDR): qHTS; VDR-SRC2-3 peptide fluorescence polarization, 2 h; Potency, µM, for inactives: max response, negative = inhibition, usual class: inhibitors; actives 0.93% (n = 400,000)
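Compounds are added to VDR with labelled SRC2-3 coactivator peptide and held 2 h at room temperature. Inhibition of the VDR–peptide interaction is then read as a change in fluorescence polarization.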
12-LOX inh = Primary qHTS assay for inhibitors of human arachidonate 12S-lipoxygenase (ALOX12): Round 2. Potency, µM (top dose mostly 108 µM), without a hit: at the top dose activity change, negative = inhibition, hits mostly inhibitors. actives 1.1% (n = 580,000). AID 1671190, 2021. purified 12hLO, xylenol orange hydroperoxide absorbance
Target sequence (P18054 whole entry, looked up): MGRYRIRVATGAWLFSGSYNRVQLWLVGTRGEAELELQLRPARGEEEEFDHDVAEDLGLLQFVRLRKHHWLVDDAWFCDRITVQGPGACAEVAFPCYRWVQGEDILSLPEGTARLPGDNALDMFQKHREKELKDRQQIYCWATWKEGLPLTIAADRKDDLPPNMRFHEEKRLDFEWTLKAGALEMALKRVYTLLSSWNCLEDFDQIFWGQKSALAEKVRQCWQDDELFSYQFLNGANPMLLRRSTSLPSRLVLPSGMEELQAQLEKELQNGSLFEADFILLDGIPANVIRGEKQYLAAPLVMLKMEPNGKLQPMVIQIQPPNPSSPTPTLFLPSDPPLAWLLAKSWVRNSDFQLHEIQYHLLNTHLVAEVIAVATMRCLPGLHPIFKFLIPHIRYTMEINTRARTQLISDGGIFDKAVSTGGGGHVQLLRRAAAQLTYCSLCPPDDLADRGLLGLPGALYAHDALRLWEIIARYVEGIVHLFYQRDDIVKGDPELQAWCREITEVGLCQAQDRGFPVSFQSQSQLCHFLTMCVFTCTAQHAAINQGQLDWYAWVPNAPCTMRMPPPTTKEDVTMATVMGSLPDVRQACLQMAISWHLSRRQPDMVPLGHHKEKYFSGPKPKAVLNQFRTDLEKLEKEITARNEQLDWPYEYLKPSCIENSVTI
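Purified human 12hLO (150 nM final) in 25 mM Hepes, 0.01% Triton X-100, pH 7.0 was preincubated 15 min at room temperature with compound. Then 40 uM arachidonic acid was added, 30 min. Hydroperoxide was read by Fe-XO absorbance ratio 573/405 nm.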
PLK1 PBD inh = qHTS for Inhibitors of PLK1-PDB (polo-like kinase 1 - polo-box domain): Primary Screen; Serine/threonine-protein kinase PLK1 (Homo sapiens), P53350; Plk1 PBD binding of FITC phosphopeptide, fluorescence polarization; Potency, µM, inactives show max response, negative = inhibition, actives largely listed as inhibitors; actives 2.8% (n = 360,000); AID 720504, 2013; further: series mostly up to about 57 µM; nearly all actives have a fitted effect of over 65% in size
GCN5L2 inh = qHTS Assay for Inhibitors of GCN5L2 | Histone acetyltransferase KAT2A (Homo sapiens), Q92830 | GCN5L2 HAT assay, ThioGlo1 CoA-SH fluorescence | Potency, µM (highest dose often 58.9 µM), for the others: top-dose activity change, negative = inhibition, hits mostly inhibitors | actives 0.21% (n = 390,000)
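GCN5L2 (20nM final) in 50mM HEPES, 0.1mM EDTA pH 7.5, 0.01% Tween-20 was preincubated 15 min at room temperature with compound, then given ThioGlo1 (50uM), H3(1-25) peptide (75uM) and acetyl-CoA (70uM); CoA-thiol fluorescence (Ex340/Em540) was read at 0 and 20 min.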
Numbers without * were called inactive; [ ] = dose if it differs, or a comment. Hits are enriched below; roughly 3% of the tested compounds scored in any of these assays. The call rests on the fitted dose curve; in most records, active means well fitted curve in the direction sought with a large enough effect; inconclusive means small, poorly fitted or top-dose-only effect, or another doubt; inactive means no such curve, though single readings can be large; an effect the other way counts as inactive or inconclusive. On the % scale 0 is the no-effect control and ±100 the full control effect; potency means the concentration at half of the fitted maximal effect.

What do the screens show for `CC(=O)N1CCc2c(sc(NC(=O)c3ccc([N+](=O)[O-])o3)c2C#N)C1`?
VDR inhibitor: inconclusive; 12-LOX inh: inconclusive; PLK1 PBD inh: 24µM*; GCN5L2 inh: 0%

Results for Cc1cc(-c2nsc(=O)o2)c(S(C)(=O)=O)s1 ?
VDR inhibitor: inconclusive; 12-LOX inh: 8.9µM*; PLK1 PBD inh: 3.8µM*; GCN5L2 inh: inconclusive

What do the screens show for `O=C(Cn1nnc(-c2ccccc2)n1)N1CCCC(c2nc3ccccc3s2)C1` (stereo not given)?
12-LOX inh: 17%

What do the screens show for `COC(=O)c1sc(-c2ccccc2)cc1NC(=O)c1ccc(OC)cc1`?
VDR inhibitor: -4%; 12-LOX inh: 0%; PLK1 PBD inh: -7%; GCN5L2 inh: 0%

How did CCCCC(=O)Nc1sc(C(=O)N(CC)CC)c(C)c1C(=O)OC do in these assays?
VDR inhibitor: 22µM*; 12-LOX inh: 35µM*; PLK1 PBD inh: 4.7µM*; GCN5L2 inh: inconclusive

What do the screens show for `CCN1C(=O)/C(=C\C=C2/C=CC=CN2CC)SC1=S`?
VDR inhibitor: inconclusive; 12-LOX inh: inconclusive; PLK1 PBD inh: 12%; GCN5L2 inh: -12%

What do the screens show for `COc1ccc(OC)c(C(=O)N2CCC(C(=O)O)CC2)c1`?
12-LOX inh: -7%

Results for N#Cc1ccccc1CSCCNC(=O)Nc1cccnc1 ?
12-LOX inh: 43%

What do the screens show for `O=C1CC(Nc2ccc(N3CCOCC3)cc2)C(=O)N1c1ccccc1F` (stereo not given)?
VDR inhibitor: -3%; 12-LOX inh: 16µM*; PLK1 PBD inh: -9%; GCN5L2 inh: 0%

Results for CCc1c(C)sc(NC(=O)C2CCCCC2C(=O)O)c1C(N)=O (stereo not given) ?
VDR inhibitor: 79µM*; 12-LOX inh: inconclusive; PLK1 PBD inh: inconclusive; GCN5L2 inh: -26%

Results for CCOc1ccc(N2C(=O)c3ccccc3NC2(CC)CC)cc1 ?
12-LOX inh: 17%

What do the screens show for `NC(=S)NNc1c(F)c(F)c(F)c(F)c1F`?
VDR inhibitor: -3%; 12-LOX inh: -30%; PLK1 PBD inh: 27µM*; GCN5L2 inh: -17%

What do the screens show for `Oc1ccccc1C=Nc1cccc2ccccc12`?
VDR inhibitor: -12%; 12-LOX inh: 140%; PLK1 PBD inh: -3%; GCN5L2 inh: -1%

Results for O=C(NC1CCN(C(=O)NCc2ccccc2)CC1)c1ccccc1 ?
VDR inhibitor: 5%; 12-LOX inh: 12%; PLK1 PBD inh: -6%; GCN5L2 inh: -4%

How did O=C(NCc1ccc(F)cc1)C1CCN(S(=O)(=O)c2ccc(N3CCCC3=O)cc2)CC1 do in these assays?
12-LOX inh: -3%; PLK1 PBD inh: 4%

Results for COC(=O)C(=C/C=C/c1ccccc1)C(=O)OC ?
12-LOX inh: -15%

Results for Cc1ccccc1OCc1nc2ccccc2[nH]1 ?
VDR inhibitor: -10%; 12-LOX inh: -3%; PLK1 PBD inh: 27µM*; GCN5L2 inh: 0%

Results for O=C(NC1CC1)C(NCc1ccc(F)cc1)c1ccc(F)cc1 (stereo not given) ?
12-LOX inh: 15%

What do the screens show for `Cc1ccc(-c2cc(-c3ccc(Cl)cc3)c(C#N)c(N)n2)o1`?
VDR inhibitor: inconclusive; 12-LOX inh: inconclusive; PLK1 PBD inh: 21µM*; GCN5L2 inh: inconclusive

How did CC(=O)Nc1ccc(S(=O)(=O)N[C@@H](C)C(=O)N2CCN(c3ccccn3)CC2)cc1 do in these assays?
VDR inhibitor: inconclusive; 12-LOX inh: 4%; PLK1 PBD inh: 12µM*

What do the screens show for `Cc1[nH]c(I)c(C)c1C=O`?
12-LOX inh: 14µM*

What do the screens show for `Cc1cc(/C=C/C(=O)c2ccc(F)cc2)cc(C)c1O`?
12-LOX inh: 45µM*

Results for CN1CCN(S(=O)(=O)c2ccc(N3CCc4ccccc4C3)nc2)CC1 ?
VDR inhibitor: inconclusive; 12-LOX inh: -3%; PLK1 PBD inh: 7.5µM*; GCN5L2 inh: -7%

Results for CS(=O)(=O)Nc1ccc(Cc2ccc(NS(C)(=O)=O)cc2)cc1 ?
VDR inhibitor: 5%; 12-LOX inh: inconclusive; PLK1 PBD inh: -7%; GCN5L2 inh: -3%

How did O=C(NCCS(=O)(=O)c1ccc(Br)cc1)c1ccc(F)cc1 do in these assays?
VDR inhibitor: 4%; 12-LOX inh: 0%; PLK1 PBD inh: 4%; GCN5L2 inh: -11%

Results for C=C(C)CN1CCN(c2nc3c(c(=O)[nH]c(=O)n3C)n2Cc2cccc3ccccc23)CC1 ?
12-LOX inh: -21%

What do the screens show for `COc1ccc(C2Nc3ccccc3C(=O)N2Cc2ccco2)cc1COc1c(C)cccc1C` (stereo not given)?
VDR inhibitor: 14µM*

What do the screens show for `CCNC(=O)NC(=O)CN1CCCCCCC1`?
12-LOX inh: -6%

What do the screens show for `COc1cc(/C=C2\SC(=S)N(CCCCC(=O)O)C2=O)ccc1OS(=O)(=O)c1ccc(C)cc1`?
VDR inhibitor: inconclusive; 12-LOX inh: inconclusive; PLK1 PBD inh: 30µM*; GCN5L2 inh: inconclusive

How did Cn1cc(CN2C[C@@H](F)[C@@H](OCc3nc4ccccc4[nH]3)C2)c2ccccc21 do in these assays?
12-LOX inh: 38%[176 µM]

How did Cc1oc(-c2cccs2)nc1CC(=O)NCc1ccc(F)cc1 do in these assays?
12-LOX inh: -29%

What do the screens show for `Cc1nn(C(C)C(=O)Nc2ccccc2Cl)c(=O)c2nn(-c3ccccc3)c(C)c12` (stereo not given)?
VDR inhibitor: -7%; 12-LOX inh: 1%; PLK1 PBD inh: -7%; GCN5L2 inh: -6%

How did COc1ccccc1CNC(=O)c1cc2sccc2n1Cc1ccc(F)cc1 do in these assays?
VDR inhibitor: 89µM*; 12-LOX inh: -18%; GCN5L2 inh: 4%

What do the screens show for `O=C(Nc1ccccc1)N1Cc2[nH]cnc2C[C@H]1c1nc(-c2ccc3ccccc3c2)no1`?
12-LOX inh: 87%

What do the screens show for `CC1(C(=O)NCc2ccccc2)CN(Cc2ccccc2)Cc2ccc(N3CCOCC3)nc21` (stereo not given)?
12-LOX inh: 53%

What do the screens show for `CN(Cc1cccc(C#N)c1)C(=O)C1CCOCC1`?
12-LOX inh: -3%

Results for N#C/C(=C\c1ccc(-c2ccc(Cl)cc2Cl)o1)c1nc2ccccc2[nH]1 ?
12-LOX inh: 11µM*

What do the screens show for `O=C(O)c1nn(-c2ccc(F)cc2)ccc1=O`?
VDR inhibitor: -6%; 12-LOX inh: -27%; PLK1 PBD inh: -7%; GCN5L2 inh: -1%
